# Laboratory results as given in article PMC7862700, “An all-to-all approach to the identification of sequence-specific readers for epigenetic DNA modifications on cytosine”.
# Experiments:
# Test in all cases: DAPPL (digital affinity profiling via proximity ligation, sequencing); 10 mM Tris-HCl pH 7.5, 50 mM NaCl, 1 mM DTT, 4% glycerol, room temperature, 30 min; GST-TFs on glutathione beads, 16-mer random dsDNA library, 0.1% formaldehyde crosslink after washing; high values mean tight binding
# Conditions in all cases: protein: recombinant; tags: N-terminal GST; dsDNA, one strand shown
# [1] = molecular target: T1, SPIC (Homo sapiens, UniProt Q8N5J4 1-248)
# T1 sequence: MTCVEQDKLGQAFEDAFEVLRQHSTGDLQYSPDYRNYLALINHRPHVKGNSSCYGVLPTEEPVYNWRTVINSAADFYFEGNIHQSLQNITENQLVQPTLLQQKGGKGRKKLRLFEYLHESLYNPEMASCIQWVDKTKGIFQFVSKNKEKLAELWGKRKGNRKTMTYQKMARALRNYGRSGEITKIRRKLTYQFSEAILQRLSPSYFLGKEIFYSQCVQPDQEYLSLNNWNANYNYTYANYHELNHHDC
# Procedure, shortened: (§1)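 A tag-only sample was pooled with DNA-barcoded human transcription factors that had been expressed in yeast as GST fusions and captured on glutathione beads. The pools were incubated for 30 min at room temperature with 200 nmole of a random double-stranded 16-mer DNA library in Tris/NaCl/DTT/glycerol buffer, then washed, crosslinked with 0.1% formaldehyde, proximity-ligated (BsaI/T4 ligase, 1 h, 37 °C), PCR-amplified and sequenced on an Illumina NextSeq500. Binding signal is each hexamer's read frequency for a factor divided by its frequency for the tag-only sample.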
# [2] = molecular target: T2, ELF3 (Homo sapiens, UniProt P78545 1-371)
# T2 sequence: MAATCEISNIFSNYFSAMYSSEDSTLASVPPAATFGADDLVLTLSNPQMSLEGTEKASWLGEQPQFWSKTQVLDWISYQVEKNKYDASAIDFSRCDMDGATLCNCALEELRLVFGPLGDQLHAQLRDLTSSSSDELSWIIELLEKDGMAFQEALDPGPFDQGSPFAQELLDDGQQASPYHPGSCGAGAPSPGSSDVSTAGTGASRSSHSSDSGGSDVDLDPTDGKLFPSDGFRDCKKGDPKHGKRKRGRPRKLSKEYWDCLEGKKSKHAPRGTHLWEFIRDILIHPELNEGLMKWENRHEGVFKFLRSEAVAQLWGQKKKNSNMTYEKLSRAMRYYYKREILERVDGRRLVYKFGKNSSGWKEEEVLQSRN
# Procedure, shortened: as §1
# [3] = molecular target: T3, ETV2 (Homo sapiens, UniProt O00321 1-342)
# T3 sequence: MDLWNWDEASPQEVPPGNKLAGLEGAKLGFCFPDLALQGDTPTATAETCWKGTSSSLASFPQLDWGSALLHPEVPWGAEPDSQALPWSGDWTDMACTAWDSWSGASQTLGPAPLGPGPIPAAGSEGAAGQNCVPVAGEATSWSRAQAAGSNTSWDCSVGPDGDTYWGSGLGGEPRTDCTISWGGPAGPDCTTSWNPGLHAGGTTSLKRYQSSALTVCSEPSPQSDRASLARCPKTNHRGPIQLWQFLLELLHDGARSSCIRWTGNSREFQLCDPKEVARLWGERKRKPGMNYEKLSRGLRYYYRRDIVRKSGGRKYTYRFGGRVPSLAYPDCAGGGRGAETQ
# Procedure, shortened: as §1
# [4] = molecular target: T4, ERF (Homo sapiens, UniProt P50548 1-548)
# T4 sequence: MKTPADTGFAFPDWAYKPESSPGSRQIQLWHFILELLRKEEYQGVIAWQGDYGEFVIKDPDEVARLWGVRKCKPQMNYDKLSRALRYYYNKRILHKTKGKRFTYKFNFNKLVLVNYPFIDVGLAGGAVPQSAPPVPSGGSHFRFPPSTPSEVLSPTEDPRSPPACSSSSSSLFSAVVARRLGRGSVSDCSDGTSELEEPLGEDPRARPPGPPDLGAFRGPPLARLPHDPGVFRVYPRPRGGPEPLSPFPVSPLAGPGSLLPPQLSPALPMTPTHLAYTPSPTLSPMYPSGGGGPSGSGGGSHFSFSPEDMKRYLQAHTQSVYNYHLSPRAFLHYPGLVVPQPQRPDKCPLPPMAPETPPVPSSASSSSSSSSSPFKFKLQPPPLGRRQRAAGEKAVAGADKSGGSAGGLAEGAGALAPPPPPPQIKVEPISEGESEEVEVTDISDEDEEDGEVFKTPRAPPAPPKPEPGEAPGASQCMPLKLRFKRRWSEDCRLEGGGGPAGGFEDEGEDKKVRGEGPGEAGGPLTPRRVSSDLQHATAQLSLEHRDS
# Procedure, shortened: as §1
# [5] = molecular target: T5, ETV7 (Homo sapiens, UniProt Q9Y603 1-341)
# T5 sequence: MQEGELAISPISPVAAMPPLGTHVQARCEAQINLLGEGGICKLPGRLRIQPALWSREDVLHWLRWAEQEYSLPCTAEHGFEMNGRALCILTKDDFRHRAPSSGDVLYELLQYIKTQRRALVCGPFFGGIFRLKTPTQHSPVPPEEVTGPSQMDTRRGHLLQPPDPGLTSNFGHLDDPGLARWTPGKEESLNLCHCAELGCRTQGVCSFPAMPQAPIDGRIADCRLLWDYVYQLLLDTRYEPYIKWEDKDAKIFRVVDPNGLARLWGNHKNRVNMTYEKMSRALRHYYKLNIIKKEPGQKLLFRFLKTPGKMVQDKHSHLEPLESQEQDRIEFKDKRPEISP
# Procedure, shortened: as §1
# [6] = molecular target: T6, EHF (Homo sapiens, UniProt Q9NZC4 1-300)
# T6 sequence: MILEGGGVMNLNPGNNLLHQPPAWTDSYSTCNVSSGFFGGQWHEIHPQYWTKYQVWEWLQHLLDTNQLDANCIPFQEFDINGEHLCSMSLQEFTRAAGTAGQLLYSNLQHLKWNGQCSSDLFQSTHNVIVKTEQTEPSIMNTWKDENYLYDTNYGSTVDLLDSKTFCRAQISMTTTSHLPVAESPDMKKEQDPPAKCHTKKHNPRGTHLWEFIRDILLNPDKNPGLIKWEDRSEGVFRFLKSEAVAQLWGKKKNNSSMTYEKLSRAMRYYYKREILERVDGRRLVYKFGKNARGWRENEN
# Procedure, shortened: as §1
# [7] = molecular target: SPIB (Homo sapiens, UniProt Q01892 1-262)
# Procedure, shortened: as §1
# [8] = molecular target: T7, ELK3 (Homo sapiens, UniProt P41970 1-407)
# T7 sequence: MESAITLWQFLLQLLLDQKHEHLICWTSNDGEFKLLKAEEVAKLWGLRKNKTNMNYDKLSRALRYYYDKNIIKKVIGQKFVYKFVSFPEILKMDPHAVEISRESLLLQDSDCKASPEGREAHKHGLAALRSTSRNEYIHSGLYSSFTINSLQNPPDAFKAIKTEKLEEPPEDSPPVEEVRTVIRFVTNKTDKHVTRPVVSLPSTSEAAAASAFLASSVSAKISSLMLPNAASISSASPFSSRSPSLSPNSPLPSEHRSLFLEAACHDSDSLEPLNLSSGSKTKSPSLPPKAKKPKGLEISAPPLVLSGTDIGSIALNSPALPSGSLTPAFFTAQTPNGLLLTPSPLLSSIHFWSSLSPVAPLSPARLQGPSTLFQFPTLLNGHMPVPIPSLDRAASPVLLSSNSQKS
# Procedure, shortened: as §1
# [9] = molecular target: T8, ELK4 (Homo sapiens, UniProt P28324-2 1-405)
# T8 sequence: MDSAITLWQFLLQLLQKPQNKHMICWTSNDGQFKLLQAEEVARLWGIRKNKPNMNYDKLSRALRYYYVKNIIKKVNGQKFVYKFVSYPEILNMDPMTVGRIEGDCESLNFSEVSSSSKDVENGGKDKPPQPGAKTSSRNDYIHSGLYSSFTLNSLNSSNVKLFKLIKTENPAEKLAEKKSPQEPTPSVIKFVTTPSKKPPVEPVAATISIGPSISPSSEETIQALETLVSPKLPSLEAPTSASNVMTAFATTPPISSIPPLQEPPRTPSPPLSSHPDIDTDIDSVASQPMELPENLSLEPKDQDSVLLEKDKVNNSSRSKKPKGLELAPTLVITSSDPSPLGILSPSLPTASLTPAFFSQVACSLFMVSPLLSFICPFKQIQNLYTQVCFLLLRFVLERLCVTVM
# Procedure, shortened: as §1
# [10] = molecular target: T9, GABPA (Homo sapiens, UniProt Q06546 1-454)
# T9 sequence: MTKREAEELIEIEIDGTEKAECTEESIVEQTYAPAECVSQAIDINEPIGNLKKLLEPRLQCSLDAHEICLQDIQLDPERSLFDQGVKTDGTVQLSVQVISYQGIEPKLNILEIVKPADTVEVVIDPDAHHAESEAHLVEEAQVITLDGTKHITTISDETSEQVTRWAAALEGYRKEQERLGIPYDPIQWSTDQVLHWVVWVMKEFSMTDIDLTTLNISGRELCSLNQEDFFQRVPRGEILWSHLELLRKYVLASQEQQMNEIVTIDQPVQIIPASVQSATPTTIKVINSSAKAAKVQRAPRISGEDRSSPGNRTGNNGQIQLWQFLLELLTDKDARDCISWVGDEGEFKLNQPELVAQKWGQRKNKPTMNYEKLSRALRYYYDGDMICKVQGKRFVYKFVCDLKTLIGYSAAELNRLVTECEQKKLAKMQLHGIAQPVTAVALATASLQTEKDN
# Procedure, shortened: as §1
# [11] = molecular target: ELF1 (Homo sapiens, UniProt P32519 1-619)
# Procedure, shortened: as §1
# [12] = molecular target: T10, ETS2 (Homo sapiens, UniProt P15036 1-469)
# T10 sequence: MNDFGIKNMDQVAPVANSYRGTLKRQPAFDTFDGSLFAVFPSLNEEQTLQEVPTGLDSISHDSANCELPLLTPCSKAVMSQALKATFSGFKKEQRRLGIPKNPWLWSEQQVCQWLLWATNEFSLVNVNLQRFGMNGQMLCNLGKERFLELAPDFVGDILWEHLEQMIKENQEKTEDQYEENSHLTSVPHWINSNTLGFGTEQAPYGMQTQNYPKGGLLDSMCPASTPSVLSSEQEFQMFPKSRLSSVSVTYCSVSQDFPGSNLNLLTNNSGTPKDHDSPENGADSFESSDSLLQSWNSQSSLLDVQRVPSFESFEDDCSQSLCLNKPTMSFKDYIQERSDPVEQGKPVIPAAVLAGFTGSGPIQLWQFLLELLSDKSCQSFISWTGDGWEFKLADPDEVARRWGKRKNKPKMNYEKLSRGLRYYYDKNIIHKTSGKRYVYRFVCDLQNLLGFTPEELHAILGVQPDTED
# Procedure, shortened: as §1
# Sequence of SPIB (Q01892 whole entry): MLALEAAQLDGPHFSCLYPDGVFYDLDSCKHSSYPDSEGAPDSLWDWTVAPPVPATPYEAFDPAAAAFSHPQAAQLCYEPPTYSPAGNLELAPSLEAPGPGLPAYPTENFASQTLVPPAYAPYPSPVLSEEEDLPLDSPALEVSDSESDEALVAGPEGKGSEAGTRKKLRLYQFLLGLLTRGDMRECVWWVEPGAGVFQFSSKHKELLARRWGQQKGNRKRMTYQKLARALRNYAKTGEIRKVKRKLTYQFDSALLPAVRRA
# Sequence of ELF1 (P32519 whole entry): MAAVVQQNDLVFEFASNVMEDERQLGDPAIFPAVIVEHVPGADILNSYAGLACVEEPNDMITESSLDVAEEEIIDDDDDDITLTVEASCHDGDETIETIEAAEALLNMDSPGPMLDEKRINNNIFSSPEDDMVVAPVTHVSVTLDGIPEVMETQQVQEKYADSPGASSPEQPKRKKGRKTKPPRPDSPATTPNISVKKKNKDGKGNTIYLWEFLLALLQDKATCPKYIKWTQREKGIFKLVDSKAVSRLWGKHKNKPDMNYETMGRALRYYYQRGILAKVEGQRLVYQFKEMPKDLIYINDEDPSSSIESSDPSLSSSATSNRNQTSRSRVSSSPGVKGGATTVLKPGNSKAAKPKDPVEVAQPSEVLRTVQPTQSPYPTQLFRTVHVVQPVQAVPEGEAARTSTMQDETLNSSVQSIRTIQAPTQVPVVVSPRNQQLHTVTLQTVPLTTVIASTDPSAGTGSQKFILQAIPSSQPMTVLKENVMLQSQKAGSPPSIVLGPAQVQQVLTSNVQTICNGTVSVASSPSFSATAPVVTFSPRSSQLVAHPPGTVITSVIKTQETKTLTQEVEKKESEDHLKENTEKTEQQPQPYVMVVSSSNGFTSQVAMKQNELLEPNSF
sequence,measurement,setting,value
AGGTGT,binding signal,[1],"1.02 fold enrichment (6-mer frequency, TF over GST control)"
same,binding signal,[2],"1.05 fold enrichment (6-mer frequency, TF over GST control)"
GTTCGT,binding signal,[1],"1.12 fold enrichment (6-mer frequency, TF over GST control)"
same,binding signal,[3],"1.05 fold enrichment (6-mer frequency, TF over GST control)"
same,binding signal,[4],"1.12 fold enrichment (6-mer frequency, TF over GST control)"
GTAGTA,binding signal,[1],"1 fold enrichment (6-mer frequency, TF over GST control)"
same,binding signal,[5],"1.01 fold enrichment (6-mer frequency, TF over GST control)"
CGCGCA,binding signal,[6],"1.07 fold enrichment (6-mer frequency, TF over GST control)"
same,binding signal,[7],"1.04 fold enrichment (6-mer frequency, TF over GST control)"
same,binding signal,[8],"1.01 fold enrichment (6-mer frequency, TF over GST control)"
same,binding signal,[1],"1.01 fold enrichment (6-mer frequency, TF over GST control)"
same,binding signal,[9],"1.13 fold enrichment (6-mer frequency, TF over GST control)"
same,binding signal,[3],"1.02 fold enrichment (6-mer frequency, TF over GST control)"
CAGCAC,binding signal,[10],"1.03 fold enrichment (6-mer frequency, TF over GST control)"
same,binding signal,[11],"1.02 fold enrichment (6-mer frequency, TF over GST control)"
same,binding signal,[6],"1 fold enrichment (6-mer frequency, TF over GST control)"
same,binding signal,[1],"1.11 fold enrichment (6-mer frequency, TF over GST control)"
same,binding signal,[2],"1.02 fold enrichment (6-mer frequency, TF over GST control)"
same,binding signal,[4],"1.04 fold enrichment (6-mer frequency, TF over GST control)"
same,binding signal,[12],"1 fold enrichment (6-mer frequency, TF over GST control)"
